This passage reports sensor-assay potency score (higher = more potent) results from the OligoGym collection.
Further: reference of the scale not given here.

The first experiment deals with HSPA1A. Put plainly: pooled miR-30 sensor sort-seq; sequence = guide strand. The conditions noted are these: shRNA.
ATCTCTGCATGTAGAAACCGGA showed a sensor-assay potency score (higher = more potent) of -0.989.
The same measure, in the same setting: in the case of TTCTTCTTGTCGGCCTCGCTGA it was -0.634; in that of TTGTCGGCCTCGCTGATCTTGC, -1.46.
In turn, TTGACACTTGTCCAGCACCTTC had a sensor-assay potency score (higher = more potent) of -1.05.
Same read-out and setting: in the case of TCAACATTGCAAACACAGGAAA it was -1.05; in that of AAATTGAGAACTGACAAACAGA, -0.814; in that of TTGTCCAGCACCTTCTTCTTGT, 0.221.
The sequence TACTAGGAAATGCAAAGTCTTG displayed a sensor-assay potency score (higher = more potent) of -1.4.
On the same count and under the same terms, in the case of TAAAAAGAAGAAATAGTCGTAA it was 0.289.

The target of the next experiment is HSPA1L. Described as above. The note with it: shRNA.
As for TAAGTCCAGCAATCACACCTGC, the sensor-assay potency score (higher = more potent) was -0.0929.
TTCTTAGCACATTAAGTCCAGC returned a sensor-assay potency score (higher = more potent) of -0.826.
The same measure, in the same setting: in the case of AACTTAGTCAATACCATCGAAG it was -0.727; in that of TTCTCTTATGATCAAACTCATC, -1.68.
TTTCTCAGCATCCAGAACCATG yielded a sensor-assay potency score (higher = more potent) of -1.49.
For the sequence TTAGTCAATACCATCGAAGAGA, the sensor-assay potency score (higher = more potent) is -1.19.
For the sequence TTTATATTTCTCAGCATCCAGA, the sensor-assay potency score (higher = more potent) is -0.719.
With TAGAGTTTTGTGATGATAGGGT, the sensor-assay potency score (higher = more potent) was 0.798.
Still for that read-out and setting: in the case of TTTATCAGACTCACTAATCTTG it was 0.0614; in that of TAGGGTTACACATCTGCTCCAA, 0.367.
Take TTGGTTGTCAGAGTAGGTGGTG: the sensor-assay potency score (higher = more potent) was 0.316.
TAATCTTGCCCTTCAAACCTTC registered a sensor-assay potency score (higher = more potent) of -0.52.

The next experiment deals with IBTK. The experiment is described as above. The conditions noted are these: shRNA.
Regarding TTTGCTTTCTTGAACATAGTTT, the sensor-assay potency score (higher = more potent) is -0.494.
In the case of TAGCATAGCAGCATTCTTCAGG, the sensor-assay potency score (higher = more potent) is -0.0417.
TAATACAACAGTATGATCCTTA had a sensor-assay potency score (higher = more potent) of 1.02.
In turn, TTATCTTGAATATACAGACTAA displayed a sensor-assay potency score (higher = more potent) of -0.465.
TAAACAGCTTCTCTAGTCCATA registered a sensor-assay potency score (higher = more potent) of -1.24.
TTCTTGAACATAGTTTCCGAAT: the sensor-assay potency score (higher = more potent) was -1.25.
On to TAAACTGTAAACAAGACAGTTT, for which the sensor-assay potency score (higher = more potent) was -0.0719.
On to TAACACAGACTGTAGCTCCATC, for which the sensor-assay potency score (higher = more potent) was -0.515.
TCTTCTTGCACTGATAGTCTGC: the sensor-assay potency score (higher = more potent) was -0.142.
Still for that read-out and setting: to TTGCACTATACATTGCTGCAAA belongs -0.722.
For TTGAGCTTGATTACTTTTGTAA, the sensor-assay potency score (higher = more potent) stood at 0.24.
On to TAAGCCAATCTAACACTCCTTT, for which the sensor-assay potency score (higher = more potent) was determined as 0.0727.

The target of a further experiment is ICAM4. The experiment is described as above. The conditions noted are these: shRNA.
Sequence TAGGCGGTGATCCTGGAGGTGG showed a sensor-assay potency score (higher = more potent) of -1.35.
The sequence TAGCTAGGCACTTGCATAGGTA came in with a sensor-assay potency score (higher = more potent) of -0.927.
Take TTGTAGGCGGTGATCCTGGAGG: the sensor-assay potency score (higher = more potent) was -1.08.
For TTGAGCTGCACTGACTTCCCCG, the sensor-assay potency score (higher = more potent) came out at 0.304.
Still for that read-out and setting: to TTTTTCTCGCTCAGCCGGCATA belongs -1.31; to TGCACAGCCACGAACTCCGGGC, -1.29.
TCGTAGGTCAAGGTCACGTTGG: the sensor-assay potency score (higher = more potent) was -0.884.
